Measurements published in PubChem BioAssay (NCI).
Compounds without any hit were thinned out: in the full panel of roughly 83,000, 20% have a hit.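 Method: cells in 96-well plates; compound added at one concentration; 48 h incubation; percent growth measured; values under 10 scored active.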 A number with no mark means an inactive call. Calls of active or inactive are those of the source.

Each compound was assayed on HOP-92 NSCLC (assay: NCI-60 one-dose screen, 48 h (100 = growth as untreated, 0 = no growth, -100 = all killed)). Conditions: 10 µM unless noted.
Experimental: Growth inhibition of the HOP-92 human Non-Small Cell Lung tumor cell line is measured as a screen for anti-cancer activity. Cells are grown in 96 well plates and exposed to the test compound for 48 hours. Compounds are tested at a single concentration, which is 10^-5 M for most compounds. The reported endpoint is percent growth (GI% or GIPRCNT), where numbers from 0 - 100% represent growth inhibition, and numbers from -100% - 0 represent cell death. For example, a value of 40 represents 60% growth inhibition. A value of 0 means no net growth occurred over the course of the experiment. A value of -40 indicates 40% of cells at the beginning of the experiment died by the end of the experiment. A value of -100 means all cells are dead at the end of the experiment.
NCI-60 Human Tumor Cell Lines Screen was performed using the standard one-dose NCI protocol, which is described in more detail at https://dtp.cancer.gov/discovery_development/nci-60/default.htm.
Compounds with GIPRCNT values below 10 were considered active. Activity score was based on GIPRCNT using the following formula: […]
Score is 0 for GIPRCNT values of 100 or above, 50 for GIPRCNT values of 0, and 100 for GIPRCNT values of -100.
`COc1ccc(S(=O)(=O)N(C)c2oc(-c3ccc(Cl)cc3)nc2C#N)cc1` gave a growth of 77.2%. Work on `Cc1cc([N+](=O)[O-])ccc1NC(=O)c1ccc2c(c1)nc(-c1ccccc1)n2C1CCCCC1` yielded a growth of 117%. With `O=C(Nc1ncc(Cc2cc(C(F)(F)F)ccc2Cl)s1)C(=S)N1CCOCC1` the growth was 70.4%. In the case of `O=C(OCc1ccc2c(Br)cc(Br)c(O)c2n1)N1CCN(C(=O)c2cc3ccccc3[nH]2)CC1`, the growth is reported as 25.7%. `CNC1=C(Br)C(=O)c2c(C(=O)OC)c(C)nc(C)c2C1=O` showed a growth of 104%. In the case of `COCCn1cc(-c2nc(-c3cc4cccnc4n3C)cs2)c2cc(OC)ccc21`, the growth is reported as 31.4%. `COC(=O)c1sc(-c2ccc(C)cc2)cc1O` showed a growth of 105%. `Cc1c(-c2cnc3ccc(Cl)cc3c2C(=O)O)nnn1-c1ccc(Cl)cc1` gave a growth of 88.7%. Work on `NCCNc1ccc([N+](=O)[O-])cc1` yielded a growth of 98.9%. In the case of `COc1cccc(-c2cc(-c3ccc(Nc4nc(Nc5ccc(Cl)cc5)nc(Nc5ccc(Cl)cc5)n4)cc3)nc(N)c2C#N)c1`, the growth is reported as -85.7% (active). `CC1(C)CCC[C@]23C(=O)O[C@](O)(C(=O)C4=C[C@@](C)(/C=C/CCCc5ccc6ccc7cccc8ccc5c6c78)CC[C@@]42O)[C@@H]13` was tested, and the growth was -83.9% (active). In the case of `CCOC(=O)C1=C(C)N(C)C(=O)N(C)C1c1ccccc1` (stereo not given), the growth is reported as 78.5%. In the case of `CCOC(=O)c1c(N)sc2cc(O)ccc12`, the growth is reported as 121%. In the case of `O=C(CN1C(=O)c2ccccc2S1(=O)=O)Nc1nc(-c2cc3ccccc3oc2=O)cs1`, the growth is reported as 96.4%. With `O=C(Nc1ccccc1C(F)(F)F)C1=NCCCCN1` the growth was 97.9%. Compound `COc1cc(OC)cc(C(=O)Nc2cnc(Nc3ccc(N4CCOCC4)nc3)nc2Oc2ccc(C(F)(F)F)cc2)c1` has a growth of 86.7%. In the case of `Cc1ccc(C2(C)NC(=O)N(CC(=O)Nc3cccc(C)c3)C2=O)cc1` (stereo not given), the growth is reported as 63.8%. In the case of `COC(=O)[C@H]1Cc2c([nH]c3ccccc23)[C@H](c2ccc3c(c2)OCO3)N1`, the growth is reported as 84.9%. `COc1ccc(-c2csc(NC(=O)CSc3nc(C)cc(=O)[nH]3)n2)cc1` was tested, and the growth was 95.5%. `CCCCCCCC/C=C\CCCCCCCCOc1ccc(CC(=O)NCC[N+]2(C)CCCC2)cc1` showed a growth of 57.4%. `O=C1c2c(c3c4cc(F)ccc4oc3c3[nH]c4ccccc4c23)C(=O)N1O` showed a growth of 48.8%. With `Cc1cc2c(C(C)C)c(O)c(O)c(/C=N/O)c2c(O)c1-c1c(C)cc2c(C(C)C)c(O)c(O)c(/C=N/O)c2c1O` the growth was 8.85% (active). `COCCNC(=O)Cc1cc(-c2ccc(Cl)cc2)n(-c2ccccc2)c1C` showed a growth of 78.8%. `Cc1ccccc1NC(=O)Cn1cc(CN2CCN(c3ccnc4cc(Cl)ccc34)CC2)nn1` was tested, and the growth was 68.5%. Compound `CCN1C(=O)N(CC)C2C1NN=c1s/c(=C3\C(=O)N(C)c4ccccc43)c(=O)n12` (stereo not given) has a growth of 56.8%. `COc1ccc(/C=C/C(=O)c2ccc(-n3cc(CN4CCN(c5cc6c(cc5F)c(=O)c(C(=O)O)cn6C5CC5)CC4)nn3)cc2)cc1` showed a growth of 66.6%. For `CC(C)(C)n1cc(-c2ccnc(NCCNS(=O)(=O)c3cccc4ccccc34)c2)c(-c2cccc(O)c2)n1`, the growth was 64.5%. Work on `CCOC(=O)C1=C(c2ccccc2)N=C2SC=C(c3cccc([N+](=O)[O-])c3)N2C1c1ccc(O)cc1` (stereo not given) yielded a growth of 90.1%. `CC(=O)Cc1nsc(NC(=O)c2cc(-c3cc(Cl)ccc3Cl)oc2C)n1` showed a growth of 112%. In the case of `C#CCOc1ccc(C2=NN(C)C3N=C(Cl)c4ncn(C)c4N23)cc1OCC#C` (stereo not given), the growth is reported as 79.8%. With `COc1ccc(/C=N/NC(=O)Cn2nnc3ccccc32)cc1` the growth was 104%. `NC(=N\N=C/c1ccc(Cl)cc1Cl)/C(N)=N\N=C/c1ccc(Cl)cc1Cl` was tested, and the growth was 43.8%. With `COc1ccccc1NC(=O)n1c(=O)cc(C)c2ccc(O)cc21` the growth was 88.9%. For `COc1ccc(CNc2ccc3nc(CCC4CCCCC4)[nH]c3c2)cc1`, the growth was 38.3%. With `CCN(CC)CCCNC(=O)c1c2c(n3ccccc13)C(=O)c1ncccc1C2=O` the growth was -47.1% (active). In the case of `CN1CCN(Cc2ccc(NC(=O)c3cncc(C#Cc4c(N)ncc5cc(F)ccc45)c3)cc2C(F)(F)F)CC1`, the growth is reported as -14.2% (active). `COc1ccc(C2=C/C(=C\c3ccccc3O)C(=O)N2Cc2ccccc2)cc1` was tested, and the growth was 64.6%. For `COc1cccc(C(=O)Nc2cccc(NC(=O)c3ccccn3)c2)c1`, the growth was 115%. In the case of `CCOC(=O)CCC(=O)P(=O)(O)O`, the growth is reported as 38.9%. `COc1cccc(/C=C/C(=O)/C=C(/C=C/c2cccc(OC)c2OC)OB(F)F)c1OC` was tested, and the growth was 103%.
